This is a sample that favours compounds with a hit; in the whole collection about 0.58% have one here.
Eya2 phos inh = Eya2 (human) phosphatase inhibition; O00167; recombinant Eya2, OMFP fluorescence dephosphorylation (OMFP is methylfluorescein phosphate); Potency, µM (highest dose often 76.9 µM), for inactives: at the highest dose activity, negative = inhibition, actives largely listed as inhibitors; 0.006% of 330,000 active; AID 488837; note: potency is the fitted concentration of half-maximal effect; % is set by controls: 0 for no effect and ±100 for the full control effect
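Eya2 protein (added as 0.2 uM solution) was preincubated with compound for 10 min at ambient temperature in 50 mM HEPES pH 7.5, 50 mM NaCl, 5 uM MgCl2, 0.05% BSA, 1 mM DTT. OMFP (added at 50 uM) then reacted 10 min; fluorescence read at 485/525 nm.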
GRP78 ERSR act = induces the endoplasmic reticulum stress response in human glioma cells; U87-MG GRP78 promoter luciferase reporter, 16 h; Potency, µM, inactives show at the top dose activation, most hits filed as activators; 0.02% of 420,000 active; note: potency is the fitted concentration of half-maximal effect; series mostly up to about 76 µM; % of control where 0% means no effect; nearly all actives have a fitted effect of over 35% in size
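Stably transfected U87-MG human glioma cells carrying a GRP78-based luminescent sensor were seeded at 1000 cells/well, pin-dosed with compounds and incubated 16 h. Luciferase reagent was then added, and end-point luminescence was read after 10 min at room temperature.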
Six1-Eya2 inh = inhibitors of human Six1/Eya2 interaction; activity change, % (no concentration beside the values); Q15475+O00167; 0.56% of 360,000 active; AlphaScreen GST-Six1/His-Eya2 binding, biochemical; stronger effect = lower value; in the data active = activity change below about -65%; inconclusive = mostly about -30% to -63%; note: % is set by controls: 0 for no effect and ±100 for the full control effect
Target sequence (O00167 whole entry, looked up): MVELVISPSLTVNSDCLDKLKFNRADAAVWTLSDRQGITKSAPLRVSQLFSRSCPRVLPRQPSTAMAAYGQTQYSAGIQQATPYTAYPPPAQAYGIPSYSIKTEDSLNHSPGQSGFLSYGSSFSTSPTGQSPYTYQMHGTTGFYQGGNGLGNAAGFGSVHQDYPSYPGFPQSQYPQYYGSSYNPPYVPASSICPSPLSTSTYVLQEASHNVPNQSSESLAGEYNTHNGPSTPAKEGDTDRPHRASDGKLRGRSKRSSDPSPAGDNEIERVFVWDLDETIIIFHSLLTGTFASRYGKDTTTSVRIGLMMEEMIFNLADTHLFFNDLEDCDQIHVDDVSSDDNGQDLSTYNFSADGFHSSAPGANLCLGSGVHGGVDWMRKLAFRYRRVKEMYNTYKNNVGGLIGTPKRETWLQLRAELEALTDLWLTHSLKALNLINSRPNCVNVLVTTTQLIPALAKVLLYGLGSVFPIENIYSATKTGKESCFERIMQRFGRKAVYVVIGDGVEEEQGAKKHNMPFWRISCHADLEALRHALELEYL
Target sequence (Q15475 whole entry, looked up): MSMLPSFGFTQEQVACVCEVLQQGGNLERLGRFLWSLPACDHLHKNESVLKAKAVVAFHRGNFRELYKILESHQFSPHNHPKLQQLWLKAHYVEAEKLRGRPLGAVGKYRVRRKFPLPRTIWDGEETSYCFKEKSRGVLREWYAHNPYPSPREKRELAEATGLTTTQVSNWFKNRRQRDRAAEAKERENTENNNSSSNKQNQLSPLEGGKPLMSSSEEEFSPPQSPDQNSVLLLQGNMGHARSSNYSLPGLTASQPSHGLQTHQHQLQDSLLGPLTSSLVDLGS
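AlphaScreen with GST-Six1 and His-Eya2 (5X mix: 250 nM and 500 nM), glutathione donor and nickel acceptor beads; buffer 50 mM Tris pH 8.0, 300 mM NaCl, 1 mM TCEP; 1 h at 37 C in the dark.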
CtBP-E1A blk = CtBP/E1A binding inhibition. AlphaScreen GST-E1A/His-CtBP binding, 1536-well; stronger effect = lower value. activity change, % (concentration not given with the values). 0.49% of 340,000 active; in the data active = activity change below about -65%; inconclusive = mostly about -30% to -63%; note: % is set by controls: 0 for no effect and ±100 for the full control effect
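Homogeneous bead-based format: GST-tagged E1A captured on glutathione donor beads, His-tagged CtBP on nickel acceptor beads; compounds precede bead addition by 2 h at 37 °C.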
The depositor's hits bear a star; ? = inconclusive; · = no result given. Unless noted, calls come from the whole dose curve; as a rule, active = well fitted curve in the direction sought with a large enough effect; inconclusive = small, poorly fitted or top-dose-only effect, or another doubt; inactive = no such curve, though single readings can be large; an effect the other way counts as inactive or inconclusive.

SMILES	Eya2 phos inh	GRP78 ERSR act	Six1-Eya2 inh	CtBP-E1A blk
Cc1ccsc1/C=N/n1c(-c2ccccn2)n[nH]c1=S	-11%	-3%	-78*	?
Cc1ccc(O)c(N=CC2=C(O)c3ccccc3C2=O)c1	14%	32µM*	?	?
O=c1c2ccccc2nc2ccc(NCc3ccco3)nn12	-7%	-2%	-69*	-81*
CC(NC(=O)C1CCOCC1)c1nnc2n1CCN(Cc1ccc3cccnc3c1)CC2 (centres undefined)	·	-3%	·	·
Cc1cc(=O)[nH]c(N/N=C/c2ccc(-c3ccc([N+](=O)[O-])cc3)o2)n1	-10%	-1%	-71*	-74*
COc1ccc(CN2CCC3(CC2)c2ccccc2[C@@H](NC(=O)c2ccsc2)[C@@H]3OC)cc1O	·	-1%	·	·
COc1ccc(/C=N/NC(=O)c2cc3c(OC)ccc(OC)c3[nH]2)cc1O	-9%	-9%	?	?
CSc1nc(-c2ccc(Cl)cc2Cl)[nH]c(=O)c1C#N	13%	-6%	-72*	?
COc1ccc2nc(C)cc(SCC(=O)N/N=C/c3ccc(O)c(O)c3)c2c1	-8%	?	-72*	-72*
c1ccc(-c2cccc(-c3ccccn3)n2)nc1	-17%	7%	-91*	-101*
Cc1ccc2nc(/C=C/c3ccc(N(C)C)cc3)ccc2c1	·	-1%	·	·
COc1ccc(C(N)c2csc(Nc3ncccn3)n2)cc1 (centres undefined)	·	-3%	-85*	-83*
COc1ccc(CC(N)c2csc(Nc3cnccn3)n2)cc1 (centres undefined)	·	-2%	?	-75*
C[N+]1(C)CCC(OC(=O)CC(O)(c2ccccc2)C2CCCC2)C1 (centres undefined)	·	-5%	·	·
O=C(c1ccc([N+](=O)[O-])cc1)N1CCOCC1	·	-1%	2	2
Cc1n[nH]c(C)c1Cc1c(F)cccc1Cl	11%	2%	1	2
COc1ccc(OC)c(Nc2nc(-c3sc(N)nc3C)cs2)c1	-14%	-1%	?	-68*
NC(c1csc(Nc2cc(NCCCO)ncn2)n1)c1ccccc1Cl (centres undefined)	·	-6%	-89*	-89*
COc1cc2c(cc1OC)C(=Cc1ccc(N(C)C)cc1)C=C2	·	7%	-71*	-78*
Cc1cc(C)n(-c2ccc(C(=O)Nc3cccc(S(=O)(=O)N(C)C)c3)cc2)n1	-11%	-6%	?	?
CC(=O)N1CCC[C@H]1C(=O)NCC1Cc2cc(C)cc(-c3ccc(Cl)cc3)c2O1 (some centres undefined)	·	-1%	·	·
O=C1C(Nc2cccc(O)c2)=C(N2CCCCC2)C(=O)c2ccccc21	-14%	5%	-71*	6
NCc1csc(Nc2cc(Oc3ccccc3)ncn2)n1	·	-2%	?	-77*
Cc1ccc(C(=O)Oc2ccc([N+](=O)[O-])cc2)cc1S(=O)(=O)N1CCCCCC1	6%	0%	-85*	-4
COc1cc([N+](=O)[O-])cc(/C=N/NC(=O)Cn2cncn2)c1O	-4%	-4%	-90*	·
SMILES	Eya2 phos inh	GRP78 ERSR act	Six1-Eya2 inh	CtBP-E1A blk
CC1(C)CC(=O)c2cc(C(=O)O)c(=O)n(-c3ccccc3)c2C1	18%	-4%	-87*	-1
Cc1ccc(C(=O)N/N=C/c2cccc(OC(=O)/C=C/c3ccco3)c2)cn1	15%	-1%	-10	·
O=C(NNC(=S)NC(=O)c1ccco1)c1ccc(NC(=O)c2ccccc2)cc1	-5%	-1%	-2	·
CC(C)(C)n1ncc2c(=O)n(Cc3ccc(F)c(C(F)(F)F)c3)cnc21	·	2%	·	·
COC(=O)[C@@H]1CCCN1C(=O)c1c(OC)cc(=O)n2c1CCN(Cc1cc(OC)ccc1F)CC2	·	-3%	·	·
Cc1ccccc1-c1cccc(CN2CCc3nnc(C(C)NC(=O)c4cccnc4)n3CC2)c1 (centres undefined)	·	-4%	·	·
Cc1cccc(CN2CCc3nnc(C(C)NC(=O)C4CCOCC4)n3CC2)c1 (centres undefined)	·	-2%	·	·
CO[C@H]1[C@H](NC(=O)c2cccs2)c2ccccc2C12CCN(Cc1cccn1-c1cccnc1)CC2	·	-5%	·	·
CCN(CC)CCCOc1cc2nc(N3CCCN(C)CC3)nc(NC3CCN(C)CC3)c2cc1OC	·	-7%	·	·
Oc1c(N=Nc2nn[nH]n2)ccc2ccccc12	·	-3%	-76*	?
COCc1c(C(=O)NC2CCOC(C)(C)C2)cnn1-c1nccc(-c2cccs2)n1 (centres undefined)	·	0%	·	·
O=C(O)CNC(=O)CC1S/C(=N/N=C2\CSC(=O)N2)NC1=O (centres undefined)	-28%	-4%	-93*	·
COc1ccc(CC(N)c2csc(Nc3cc(NCc4ccco4)ncn3)n2)cc1 (centres undefined)	·	-3%	-65*	-74*
CCc1cnc(Nc2nc(C(N)Cc3ccc(F)cc3)cs2)nc1 (centres undefined)	·	-4%	?	-71*
CC1CCN(c2nc(-c3cccnc3)nc3scc(-c4ccccc4)c23)CC1	-14%	-2%	1	-3
C/C(=C\c1ccco1)CN1CCOc2ccc(CN3CCC(Oc4cccnc4)CC3)cc2C1	·	2%	·	·
CO[C@@]1(NC(=O)CSC(F)F)C(=O)N2C(C(=O)O)=C(CSc3nnnn3CCO)CO[C@@H]21	·	-3%	·	·
CCOC(=O)c1c2c3c(c(Cl)ccc3[nH]c1=O)C(=O)c1ccccc1-2	-1%	0%	-76*	-89*
COCCCNC(=S)N/N=C/c1ccccc1O	-1%	?	-90*	·
Cc1nn(-c2ccccc2)c(C)c1CC(=O)NCC1Cc2cc(-c3cncnc3)ccc2O1 (centres undefined)	·	-3%	·	·
c1ccc(Nc2ccnc(Nc3ccccc3)n2)cc1	5%	2%	0	0
Nc1nc(N)c2sc3nc4c(cc3c2n1)CCC4	-31%	3%	-76*	-84*
C=C(c1ccc2ccccc2n1)c1cccs1	·	0%	·	·
C[C@@H]1CN(Cc2ccc3c(c2)CN(Cc2cccc4cccnc24)CCO3)C[C@H](C)O1	·	-4%	·	·
CCC(=O)NC(c1ccc(C)cc1)c1cc(Cl)c2cccnc2c1O (centres undefined)	6%	-4%	·	·
SMILES	Eya2 phos inh	GRP78 ERSR act	Six1-Eya2 inh	CtBP-E1A blk
CCC(=O)N[C@@H]1c2ccccc2C2(CCN(Cc3[nH]c4c(Cl)cccc4c3C)CC2)[C@H]1OC	·	-1%	·	·
NNc1nccc(Nc2ccccc2C(=O)O)n1	1%	-5%	-90*	-67*
O=C(CNc1ccc2ccccc2c1)N/N=C/c1ccc(OC(=O)/C=C/c2ccco2)cc1	-8%	6%	?	-67*
Oc1oc(-c2ccccc2)nc1C=Nc1ccccc1	?	6%	-3	9
Cc1ncc2c(c1CNS(=O)(=O)c1cccs1)CCN(C(=O)/C=C/c1cc(F)cc(F)c1)C2	·	0%	·	·
O=C(Nc1ccccn1)C(=O)Nc1ccccn1	-13%	-10%	4	3
CC1=NN(c2ccccc2)C(=O)C1N=Nc1ccccc1 (centres undefined)	6%	6%	-21	-18
Cc1c(Nc2cc(Cl)c3nonc3c2[N+](=O)[O-])c(=O)n(-c2ccccc2)n1C	-3%	-12%	-88*	·
O=C(N[C@@H]1C/C=C\C[C@H](CC(=O)N(CCO)Cc2ccccc2)C(=O)NC[C@@H](c2ccccc2)OC1=O)OCC1c2ccccc2-c2ccccc21	2%	7%	2	-1
COc1ccc2ccccc2c1CN1CCCC(n2cc(C(=O)N3CCCC3)nn2)C1 (centres undefined)	·	-6%	·	·

Screens: PubChem, National Center for Advancing Translational Sciences (NCATS)
